Max dye-equivalent concentration data for 55 molecules are collected here from PubChem BioAssay AID594 (National Center for Advancing Translational Sciences (NCATS), 2007).

Hit rate of the full screen: of about 59,000 compounds, about 30 (0.05%) were called active. No stated cut-off is given here; in the data, active means max dye-equivalent concentration above about 11 nM; inconclusive means between about 1.1 nM and that limit; inactive means weaker than that. The sample as a whole holds a higher share of actives than the screen did.

A short description of this assay: qHTS Assay for Spectroscopic Profiling in Rhodamine Spectral Region. Conditions: Rhodamine-region fluorescence, 547/598 nm, Tris buffer; stronger effect = higher value. An excerpt:
NIH Molecular Libraries Screening Centers Network [MLSCN] NIH Chemical Genomics Center [NCGC] […] Occasionally, the artifactual effect may originate from the compound#s own spectral or other biophysical properties which generally tend to track its assay concentration. Pre-screening/profiling the library with respect to the compounds# spectral properties should help one exclude false positives early on. While the most informative fluorescent profiling data set is obtained by performing a full excitation and emission scan of each well by using a monochromator-based plate reader, such an approach is practical only on a very limited scale as scanning each well requires long time. An alternative approach, applied here, is to perform plate reader scans using selected excitation and emission wavelength pairs to generate a multidimensional relational database that correlates compound concentration and the respective relative fluorescence intensity at a given wavelength set. A standard curve of rhodamine present on each plate as six-point concentration series, was used to compute a normalized fluorescence response, termed dye-equivalent concentration, for each compound at each concentration.
NCGC Assay Protocol Summary: Buffer: 100 mM Tris buffer, pH 8.0 Dye standard plate: The wells in columns 1 through 4 of a Kalypsys polypropylene 1536-well compound plate were filled with standard solutions of fluorophore corresponding to the spectral region of interest. Solutions of rhodamine were placed in the following wells: E1, F1: 3 mM, E2, F2: 300 uM, E3, F3: 30 uM, E4, F4: zero (DMSO), G1, H1: 3 uM, G2, H2: […], G3, H3: 300 nM, G4, H4: zero (DMSO). Assay Steps: Six uL of buffer were dispensed to 1536-well Greiner black plates. Compounds and dye standards (23 nL) were transferred via Kalypsys PinTool. The plates were incubated for 15 min at room temperature, and then read on ViewLux (Perkin-Elmer) High-throughput CCD imager using 547 nm and 598 nm excitation and emission filter set. Keywords: NIH Roadmap, MLSCN, MLI, MLSMR, qHTS, NCGC, Rhodamine , Fluorescent Profiling.
Turning to `CS(=O)(=O)N1CCC2(CC1)CN(c1ccncc1)C2`, the max dye-equivalent concentration result is “inactive”.
With `Cn1c(SCC(=O)Nc2cccc(O)c2)nnc1-c1ccc(S(=O)(=O)N2CCOCC2)cc1`, the max dye-equivalent concentration result is “inactive”.
For the molecule `CCC(=O)Nc1ccccc1N1CCN(S(C)(=O)=O)CC1`, the max dye-equivalent concentration result was “inactive”.
As for `Cc1cccc(OCc2nnc(SCc3nc4cc(C(F)(F)F)ccc4c(=O)[nH]3)o2)c1`, the entry is “inactive”; as for `CC1=NCCN1S(=O)(=O)c1ccc(Br)c(C)c1`, “inactive”; as for `CC(=O)c1cccc(NC(=O)N2CCCC2C(=O)NCCC(C)C)c1` (stereo not given), “inactive”.
In the case of `CCOC(=O)N1CCN(S(=O)(=O)c2cc(Br)cc3c2N(C(=O)C2CC2)CC3)CC1`, the max dye-equivalent concentration result was “inactive”.
On to `CCOC(=O)CSc1nncc2ccc(OC)c(OC)c12`, for which the max dye-equivalent concentration entry is “inactive”.
Turning to `Cc1ccc(C)c(S(=O)(=O)N2CC(=O)Nc3ccccc32)c1`, the max dye-equivalent concentration result was “inactive”.
Turning to `Cn1c(=O)c2c(ncn2CC(=O)N2CCN(c3ccccc3)CC2)n(C)c1=O`, the max dye-equivalent concentration entry was “inactive”.
With `Cc1ccc(C(=O)Nc2ccccc2C(=O)NC2CCCCC2)cc1S(=O)(=O)N1CCOCC1`, the max dye-equivalent concentration entry was “inactive”.
As for `CCOC(=O)c1c(C)c(C(=O)NCCc2ccc(S(N)(=O)=O)cc2)c(C)n1CC`, the max dye-equivalent concentration result is “inactive”.
Turning to `CCCC1CC(C)(C(=O)Cn2[nH]c(=O)ccc2=O)OC1=O` (stereo not given), the max dye-equivalent concentration result was “inactive”.
Turning to `COc1ccc(CCNC(=O)c2cc3sccc3n2C)cc1OC`, the max dye-equivalent concentration result is “inactive”.
For `O=C(Nc1nc2cc3c(cc2s1)OCCO3)c1cccc(S(=O)(=O)N2CCOCC2)c1`, the max dye-equivalent concentration entry was “inactive”.
In the case of `O=C(O)[C@@H]1CCCN1c1ncnc2sc3c(c12)CCC3`, the max dye-equivalent concentration result is “inactive”.
For the molecule `O=C(Nc1ccon1)c1sc2ccccc2c1Cl`, the max dye-equivalent concentration entry was “inactive”.
As for `CCOC(=O)Cc1c(C)nc2c(C#N)c(C)nn2c1C`, the max dye-equivalent concentration result is “inactive”.
Turning to `COc1cc(Cl)c(C)cc1NC(=O)CSc1nnc(-c2cccnc2)n1Cc1ccco1`, the max dye-equivalent concentration result was “inactive”.
As to `O=C(O)[C@@H](O)Cc1ccccn1`, the max dye-equivalent concentration result is “inactive”.
`O=C(CN1CCN(S(=O)(=O)/C=C/c2ccccc2)CC1)NC(=O)NCc1ccco1`: the max dye-equivalent concentration result was “inactive”.
Consider `Cc1nc2ccc(S(=O)(=O)NCC(=O)NCCN3CCCCC3C)cc2s1` (stereo not given), for which the max dye-equivalent concentration entry is “inactive”.
The value for `CC(C)NC(=O)N1CC[C@@]2(CCCN(C(=O)c3cccc(F)c3)C2)C1` was “inactive”; that for `CCCC(=O)Nc1nnc(CC(=O)OCC)s1` was “inactive”.
For `O=C(Nc1ccc(NC(=O)c2cccs2)cn1)c1ccco1`, the max dye-equivalent concentration entry was “inactive”.
As for `O=C(CN(CC1CCCO1)C(=O)CNS(=O)(=O)c1ccccc1)NCc1ccccc1` (stereo not given), the entry is “inactive”; as for `O=c1[nH]c(-c2cccs2)nc2ccccc12`, “inactive”; as for `CCOC(=O)N1CCN(C(=O)c2cc3c(ccc4ccccc43)oc2=O)CC1`, “inactive”.
The value for `Cc1ccccc1NC(=O)c1cc(S(=O)(=O)N2CCOCC2)cs1` was “inactive”.
As to `COc1ccc(-c2cc3ccc(OCc4nn[nH]n4)cc3oc2=O)cc1`, the max dye-equivalent concentration result is “inactive”.
Consider `CCOC(=O)CN1CC23C=CC(O2)C(C(=O)Nc2ccc(F)cc2)C3C1=O` (stereo not given), for which the max dye-equivalent concentration entry is “inactive”.
As for `CN(c1ccccc1)c1ccc(/C=c2\s/c(=C(/C#N)C(=O)C(C)(C)C)n(Cc3ccco3)c2=O)cc1`, the max dye-equivalent concentration is 36 nM (active).
Regarding `CCCCCOC(=O)NCCOC(=O)Nc1ccc(C(=O)OCC)cc1`, the max dye-equivalent concentration result is “inactive”.
For the molecule `C=C(Br)CN1CCN(CC(=C)Br)CC1`, the max dye-equivalent concentration result is “inactive”.
Consider `CC(=O)NC(Cc1ccc(F)cc1)C(=O)O` (stereo not given), for which the max dye-equivalent concentration result is “inactive”.
With `CCNS(=O)(=O)c1ccc(NC(=O)Nc2cccc(C(F)(F)F)c2)cc1`, the max dye-equivalent concentration entry was “inactive”.
Take `COc1ccc2[nH]c3c(=O)n(Cc4ccco4)cnc3c2c1`: the max dye-equivalent concentration entry is “inactive”.
Turning to `C/C(=N\O)C1(C)N(O)C(C)(C)C(c2ccc(Br)cc2)=[N+]1[O-]` (stereo not given), the max dye-equivalent concentration entry was “inactive”.
As for `Cc1ccc(CC2CC(=O)N(c3ccc4c(c3)OCCO4)C2=O)cc1` (stereo not given), the entry is “inactive”; as for `O=C(O)c1cscn1`, “inactive”; as for `CCOC(=O)C1CCCN(Cc2nc(N)nc(Nc3ccc(C)cc3)n2)C1` (stereo not given), “inactive”.
For the molecule `CC1=Nn2c(nnc2-c2ccccc2)SC1`, the max dye-equivalent concentration result was “inactive”.
`Cc1oc(-c2cccc(Cl)c2)[n+]([O-])c1C`: the max dye-equivalent concentration entry was “inactive”.
Take `CCOP1(=O)C=C(C(C)(C)C)OC1c1ccc(F)cc1` (stereo not given): the max dye-equivalent concentration result was “inactive”.
Regarding `Cc1[nH]c(N)nc(=S)c1CCCNc1ccccc1`, the max dye-equivalent concentration entry was “inactive”.
On to `CCN(CC)c1ccc2cc(C(=O)O)c(=O)oc2c1`, for which the max dye-equivalent concentration entry is “inactive”.
As to `Clc1ccc(Nc2nc(-c3cccs3)cs2)nc1`, the max dye-equivalent concentration result is “inactive”.
For the molecule `Cn1c(=O)cc(OCCCC(=O)N2CCN(Cc3ccc4c(c3)OCO4)CC2)c2ccccc21`, the max dye-equivalent concentration entry is “inactive”.
As to `COc1cc(C2C(C(=O)c3sc(C)nc3C)=C(O)C(=O)N2CCN(C)C)cc(OC)c1OC` (stereo not given), the max dye-equivalent concentration entry is “inactive”.
For `Cc1noc(C)c1-c1cc(NCc2cccnc2)ncn1`, the max dye-equivalent concentration result is “inactive”.
Consider `COc1ccc2c(c1)CCc1c(C(=O)N3CCCC3)noc1-2`, for which the max dye-equivalent concentration entry was “inactive”.
For `CCc1cccc2c3c([nH]c12)C(CC)(CC(=O)O)OCC3` (stereo not given), the max dye-equivalent concentration result is “inactive”.
With `CCn1c(=O)cc(OCC(=O)NCCCN2CCN(c3cccc(Cl)c3)CC2)c2ccccc21`, the max dye-equivalent concentration entry was “inactive”.
For the molecule `O=C1CCCc2c1[nH]c1ccc(Br)cc21`, the max dye-equivalent concentration entry is “inactive”.
For `COC(=O)NC1(C(F)(F)F)NC(=O)N(C2CCCCC2)C1=O` (stereo not given), the max dye-equivalent concentration entry was “inactive”.
